These results are taken from the supplement of paper PMC10338343.

± gives the standard deviation. A value given as a limit tells only on which side of the number the result lay.

One experiment concerns MILI (PIWIL2) piRISC loaded with L1MC piRNA (26 nt). The experiment in a line: pre-steady-state target cleavage rate (min^-1); guide: L1MC piRNA 5'p-UAACUAAAUACUAUGCAAGCUGUAGG; MIWI and MILI are mouse PIWI proteins and EfPiwi is from a freshwater sponge; tags in brackets are library labels; higher = faster piRNA-guided slicing of the target. The settings on record: auxiliary factor: 500 nM mouse GTSF1. On the procedure: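 Cleave-'n-Seq: a library of target RNAs (target site embedded in constant flanks, ACAGCATTCCGCGTTAGTGATATCCG... 5' flank; DNA-blocked outside the site) at 0.1 nM was incubated with 1 nM active mouse MILI or MIWI piRISC (synthetic 5'-monophosphorylated piRNA guide) with or without 500 nM mouse GTSF1 at 33 °C for 1 min to 16 h. Uncleaved targets were sequenced and normalised to non-target controls, and the pooled three trials were fitted to a burst-and-steady-state model to give the pre-steady-state cleavage rate (min^-1; k3 is constrained to at most 1e-4). Sequence is the target site only; target names encode pairing extent (gX:gY) and contiguous / 1-mismatch / 2-mismatch / bulge geometry. Fits with R² ≤ 0 are excluded.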
For UCCUGGAUCAGCUUGGAUAGUAUUUAGAAA, the “pre-steady-state target cleavage rate” value stood at 0.0109 ± 0.0051. Still for that read-out and setting: the result for UCCUGCUACAGGUUGCAUUGUAUUUAGUUA reads 0.141 ± 0.019. For the sequence UCCUGGAACACGAUGCAUAGUAUUUACAAA, the “pre-steady-state target cleavage rate” value was found to be 0.0623 ± 0.018. Turning to UCCUGGAUGUGCUUGCAUAGUAUUUCGUUA, the “pre-steady-state target cleavage rate” value came out at 0.0261 ± 0.0098. As for UCCUCCUACACGAUGCAUAGUAUUUUCAAA, the “pre-steady-state target cleavage rate” value worked out at 0.0649 ± 0.017.

Turning to UCCUCCAACAGCAUGCAUAGUAUUUAGUUA, the “pre-steady-state target cleavage rate” value was determined as 0.282 ± 0.016.

Consider UCCUGGAACAGGAUGCAUAGUAUUUAGUUA, for which the “pre-steady-state target cleavage rate” value turned out to be 0.285 ± 0.016. As for UCCUGCUACAGCUUCGUUAGUAUUUAGUAA, the “pre-steady-state target cleavage rate” value was 0.154 ± 0.033.

Take UCCUCCUAGAGCUUGCAUAGUAUUUACUUA: the “pre-steady-state target cleavage rate” value came out at 0.146 ± 0.03. As to UCCUGGUACAGCUUGCAUUGUAUUUUGUUA, the “pre-steady-state target cleavage rate” value was 0.0604 ± 0.018. In the case of UCCUGGAUGUCCUUGCAUACUAUUAAGUUA, the “pre-steady-state target cleavage rate” value was found to be 0.0099 ± 0.0049. In the case of UCCUGGAUGAGCUUGCAUACUAUUUACUUA, the “pre-steady-state target cleavage rate” value amounted to 0.00478 ± 0.0043. For UCCUGGAUGUGCAAGCAUAGUAUUUAGUUA, the “pre-steady-state target cleavage rate” value came out at 0.055 ± 0.012.

As to UCCUGCUACAGGUUGCAUAGUAUUUAGUAA, the “pre-steady-state target cleavage rate” value was 0.223 ± 0.024. Same read-out and setting: the figure for UCCUGGUACACCUUGCAUAGUAUUUAGUAA is 0.182 ± 0.043.

With UCCUGGAUGAGCUAGCAUAGUAUUAAGUUA, the “pre-steady-state target cleavage rate” value is 0.226 ± 0.023. Same read-out and setting: the result for UCCUCCUACAGCUUGCAUAGUUAAUAGUUA reads 0.0685 ± 0.022. Still for that read-out and setting: the result for UCCUGGAUCAGCUUGAUAGUAUUUAGUUA reads 0.0575 ± 0.0091; that for UCCUCCUACAGCUUGCAUACAAUUUAGUUA, 0.00727 ± 0.0046. Consider UCCUGGAACAGCUUGCAUAGUUUUUAGAAA, for which the “pre-steady-state target cleavage rate” value is 0.0191 ± 0.007. Same read-out and setting: the figure for UCCUGCUUCAGCUUGCAUAGUAUUUACUUA is 0.116 ± 0.021; for UCCUGGUACAGCAAGCAUAGUAUUUAGUAA it is 0.239 ± 0.029. On the same count and under the same terms, the result for UCCUGGAUCAGCUAGCUUAGUAUUUAGUUA reads 0.214 ± 0.018; that for UCCUCCUACACCUUCCAUAGUAUUUAGUUA, 0.0308 ± 0.014. The same measure, in the same setting: the figure for UCCUGGAUCAGCAUGCAUAGUAUAUAGUUA is 0.297 ± 0.018.

The same experiment, now with this note: auxiliary factor: none (no GTSF1).
Regarding “UCCUGGAUGUCGAAGCAUAGUUAAAUCAAA [g10:g16:cont:t1A]”, the “pre-steady-state target cleavage rate” value was under 0.0001. Same read-out and setting: the result for UCCUGCUACAGGUUGCAUUGUAUUUAGUUA reads 0.0103 ± 0.0026; that for UCCUCCAACAGCAUGCAUAGUAUUUAGUUA, 0.0108 ± 0.0025. In the case of UCCUGGAACAGGAUGCAUAGUAUUUAGUUA, the “pre-steady-state target cleavage rate” value was determined as 0.0116 ± 0.0027. Regarding UCCUGGAUGUGCAAGCAUAGUAUUUAGUUA, the “pre-steady-state target cleavage rate” value came out at 0.00481 ± 0.0026. For UCCUGCUACAGGUUGCAUAGUAUUUAGUAA, the “pre-steady-state target cleavage rate” value was 0.0054 ± 0.0028. For UCCUGGUACACCUUGCAUAGUAUUUAGUAA, the “pre-steady-state target cleavage rate” value was 0.00413 ± 0.0031. Turning to UCCUGGAUGAGCUAGCAUAGUAUUAAGUUA, the “pre-steady-state target cleavage rate” value turned out to be 0.00417 ± 0.0024. For the sequence UCCUGGAUCAGCUUGAUAGUAUUUAGUUA, the “pre-steady-state target cleavage rate” value turned out to be 0.00451 ± 0.002. In the case of UCCUGGAUGUCGUUGCAUAGUUUUAAGUUA, the “pre-steady-state target cleavage rate” value turned out to be 0.0042 ± 0.0022. With UCCUGCUUCAGCUUGCAUAGUAUUUACUUA, the “pre-steady-state target cleavage rate” value was found to be 0.00294 ± 0.0023. On the same count and under the same terms, the result for UCCUGGUACAGCAAGCAUAGUAUUUAGUAA reads 0.00526 ± 0.0023; that for UCCUGGAUCAGCUAGCUUAGUAUUUAGUUA, 0.00868 ± 0.002; that for UCCUGGAUCAGCAUGCAUAGUAUAUAGUUA, 0.00579 ± 0.0027.
